Shown are actives, neighbours in structure and some others; about 7% of the full set was active somewhere.
KLK7 zymogen act: proKLK7 zymogen activators, primary screen, biochemical, fluorescence intensity; purified proKLK7, EDANS-DABCYL substrate fluorescence; 100% is mature enzyme control, 0% vehicle; Kallikrein-7 (Homo sapiens), P49862; activation, % at 7 µM; hit rate 0.9% among 370,000;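 active means activation above the mean of all tested compounds plus 3 SD, computed per campaign excluding outliers beyond control limits, cut at about 13% in these data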
ADAM10 inh: human ADAM10 inhibitors, primary screen, biochemical, QFRET, HTS | Disintegrin and metalloproteinase domain-containing protein 10 (Homo sapiens), O14672 | recombinant ADAM10, EDANS/DABCYL FRET peptide cleavage, 3 h | inhibition, % at 7 µM | hit rate 0.62% among 370,000 | AID 720582, 2013;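 active means inhibition above a per-campaign cutoff equal to the mean of compounds falling between control-based bounds plus 3 SD, cut at about 20% in these data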
ADAM17 inh: ADAM17 inhibitors, primary screen, biochemical, QFRET; Disintegrin and metalloproteinase domain-containing protein 17 (Homo sapiens), P78536; recombinant ADAM17, EDANS/DABCYL FRET peptide cleavage; inhibition, % at 6.95 µM; hit rate 0.83% among 370,000; AID 720648, 2013;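 active means inhibition above the mean of compounds lying between control limits plus 3 SD, set per campaign, cut at about 8.5% in these data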
GRIN3A LBD mod: binders of NR3A ligand-binding domain, primary screen, biophysical, differential scanning fluorimetry, uHTS; Glutamate receptor ionotropic, NMDA 3A (GRIN3A) ligand-binding domain; NR3A LBD differential scanning fluorimetry, Tm shift; 0% = protein alone, 100% = glycine-bound protein; Tm shift relative to glycine control, % at 25 µM; hit rate 2.5% among 340,000;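 active means melting temperature shift of at least 10% of the positive control shift, at one fixed dose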
rCAG RNA binder: binders of r(CAG) RNA repeats, primary screen, biochemical, fluorescence | hit rate 1.3% among 370,000 | r(CAG) RNA repeat, TO-PRO-1 dye displacement fluorescence | AID 651821, 2012 | inhibition, % at 3 µM;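 active means inhibition above the plate cutoff, the mean of all test compounds on that plate plus 3 SD, cut at about 35% in these data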;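 further: higher means more dye released from RNA so lower well fluorescence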
AHR activator: AHR activators, primary screen, cell-based, luminescence, luciferase reporter, human; Aryl hydrocarbon receptor (Homo sapiens), P35869; AHR-responsive luciferase reporter cells; activation, % at 5 µM; hit rate 2.5% among 320,000; in the data active means activation above about 47%
Target sequence (P35869 whole entry, looked up): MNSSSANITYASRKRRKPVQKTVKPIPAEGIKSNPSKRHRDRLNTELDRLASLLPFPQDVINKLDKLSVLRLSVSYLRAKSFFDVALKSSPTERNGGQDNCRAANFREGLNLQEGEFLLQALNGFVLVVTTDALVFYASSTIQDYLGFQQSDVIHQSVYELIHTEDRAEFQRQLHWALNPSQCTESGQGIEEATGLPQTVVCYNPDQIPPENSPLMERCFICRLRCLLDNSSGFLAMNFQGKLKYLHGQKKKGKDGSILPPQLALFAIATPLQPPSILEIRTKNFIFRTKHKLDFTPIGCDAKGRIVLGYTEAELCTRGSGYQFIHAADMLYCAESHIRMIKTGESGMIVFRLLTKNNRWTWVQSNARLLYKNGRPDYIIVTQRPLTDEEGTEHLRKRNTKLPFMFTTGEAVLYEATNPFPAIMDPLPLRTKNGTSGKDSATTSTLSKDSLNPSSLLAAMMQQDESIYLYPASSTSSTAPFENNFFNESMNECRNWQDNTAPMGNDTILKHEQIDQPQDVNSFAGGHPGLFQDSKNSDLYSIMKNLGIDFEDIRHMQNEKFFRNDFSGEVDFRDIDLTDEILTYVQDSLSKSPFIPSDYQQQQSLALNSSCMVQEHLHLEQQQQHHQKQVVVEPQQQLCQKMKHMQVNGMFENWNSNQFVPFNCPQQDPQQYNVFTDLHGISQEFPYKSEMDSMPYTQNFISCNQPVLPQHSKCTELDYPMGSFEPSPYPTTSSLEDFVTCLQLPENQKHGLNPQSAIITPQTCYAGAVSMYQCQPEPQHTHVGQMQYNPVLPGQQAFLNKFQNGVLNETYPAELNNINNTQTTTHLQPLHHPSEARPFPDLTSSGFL
rCAG bind conf: small molecules binding CAG repeat RNA – biochemical, fluorescence, confirmation | shares compounds with rCAG RNA binder | r(CAG) RNA repeat, TO-PRO-1 dye displacement fluorescence | AID 652065, 2013 | hit rate 70% among 4,300 | inhibition, % at 3 µM;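 active means inhibition above a per-plate cutoff, the mean inhibition of sample wells plus 3 SD, cut at about 35% in these data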;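 further: loss of TO-PRO-1 fluorescence as compound displaces dye from 1x1 AA loop RNA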
DNA CAG counter: displacement of TO-PRO-1 from CAG DNA duplex, counter-screen for rCAG RNA repeat binder project, biochemical, fluorescence, TO-PRO-1 dye, d(CAG) DNA oligo; shares compounds with rCAG RNA binder; inhibition, % at 3 µM; d(CAG) DNA oligo TO-PRO-1 dye displacement; hit rate 94% among 4,300;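 active means inhibition above its plate's cutoff, the mean test-well inhibition plus 3 SD, cut at about 4.8% in these data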;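 further: hits displace the dye from DNA and so lower well fluorescence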
Hits are given with their value; n = inactive; x = no result given.

SMILES	KLK7 zymogen act	ADAM10 inh	ADAM17 inh	GRIN3A LBD mod	rCAG RNA binder	AHR activator	rCAG bind conf	DNA CAG counter
COc1ccccc1NC(=O)c1ccccc1NS(=O)(=O)c1cccs1	n	n	n	n	37	n	n	5.3
O=C(Nc1ccccc1C(=O)O)c1cc(S(=O)(=O)Nc2ccccc2)ccc1Cl	n	n	n	n	46	n	35	7.3
Cc1sc(NC(=O)C2CCCO2)c(C(N)=O)c1C (stereo not given)	n	n	n	n	41.7	n	n	n
COc1ccc(N(CC(=O)NCCSc2ccccn2)S(=O)(=O)c2ccccc2)c(OC)c1	n	n	n	n	n	n	x	x
CC(=O)Nc1ccc(S(=O)(=O)Nc2nc3ccccc3nc2Nc2ccc(O)c(C(=O)O)c2)cc1	n	n	n	n	46.4	n	n	n
CC(=O)c1c(C)[nH]c(C(=O)OCC(=O)NC(C)c2ccccc2)c1C (stereo not given)	n	n	n	x	n	x	x	x
Cc1cc(C(=O)N/N=C/c2cc(Br)cc([N+](=O)[O-])c2O)c2ccccc2n1	n	n	n	n	49	n	58	20
CC(=O)Nc1ccc(S(=O)(=O)Nc2nc3cc4c(cc3nc2Cl)OCCO4)cc1	n	n	n	n	n	n	x	x
CC1=Nc2ccccc2/C1=C\c1nc(-c2ccccc2)oc1O	n	n	n	10.2	60.2	n	37.0	16.6
CCNC(=S)N(Cc1ccc2c(c1)OCO2)C1CC(=O)N(c2ccc(F)cc2)C1=O (stereo not given)	n	n	n	n	n	n	x	x
O=C1NC(=O)/C(=C/c2ccc(-c3cc(C(=O)O)ccc3Cl)o2)S1	n	n	n	n	53.1	n	52.1	14.7
c1coc(-c2nc3c4ccccc4ccn3c2Cc2ccsc2)c1	n	n	n	x	n	x	x	x
Cc1ccccc1C(=O)Nc1cccc(C(=O)N/N=C/c2cc(Cl)cc([N+](=O)[O-])c2O)c1	n	n	n	n	87	n	73	36
COc1ccc(Nc2nc3ccccc3nc2NS(=O)(=O)c2cccs2)cc1	n	n	n	21.7	42.4	n	74.0	35.9
O=C(Nc1cccc(Cl)c1)Nc1nc(-c2ccccc2)cs1	n	n	n	31	50	n	n	20
O=C(CNS(=O)(=O)c1ccc(Br)s1)N1CCN(c2ccccn2)CC1	n	n	n	x	n	x	x	x
CCC(=O)OCCCN1CCC2(CCC(c3ccccc3)CC2)C1=O (stereo not given)	n	n	n	x	n	x	x	x
Cc1cc(NC(=O)CSc2nc3c([nH]c4ccccc43)c(=O)n2-c2cccc(C(F)(F)F)c2)no1	x	x	x	n	x	x	x	x
NC(=Nc1cccc(F)c1)NC(=O)OCc1ccccc1	n	n	n	x	n	x	x	x
CCOc1cc(/C=C2/C(=O)NN(c3cccc(Cl)c3)C2=O)ccc1O	n	n	n	n	46	n	n	7.5
O=C(OCCCN1CCC2(CCCCC2)C1=O)c1ccccc1	n	n	n	x	n	x	x	x
CCOC(=O)C1=C(CSc2nc3c(cc2C#N)CN(C)CC3)OC(N)=C(C#N)C1c1ccc(Cl)cc1 (stereo not given)	n	n	n	n	34.8	n	n	11.0
COc1ccc2c(c1)CCCN2C(=O)C1CCCN(S(=O)(=O)c2ccc(Cl)s2)C1 (stereo not given)	n	n	n	x	n	x	x	x
CCCCCCN1CCS(=O)(=O)N(Cc2ccc(C)cc2)C(C(=O)OC)C1 (stereo not given)	n	n	n	x	n	x	x	x
C(=C\c1ccco1)/c1nc2ccccc2[nH]1	n	n	n	n	n	n	x	x
SMILES	KLK7 zymogen act	ADAM10 inh	ADAM17 inh	GRIN3A LBD mod	rCAG RNA binder	AHR activator	rCAG bind conf	DNA CAG counter
Cc1noc(C(=O)NCc2ccc(F)cc2)c1Cl	n	n	n	n	n	n	x	x
C=CCN1C(=O)[C@@H](CC(=O)NCc2ccccc2)[C@]2(C(=O)OC)CCCCC=C12	n	n	n	x	n	x	x	x
O=c1nc2s/c(=C\c3ccc(-c4ccccc4[N+](=O)[O-])o3)c(=O)n2nc1-c1ccccc1	n	n	n	n	46	x	51	25
COc1ccc(C(=O)Nc2cccc(/C=C(\CCC(=O)O)c3nc4ccccc4s3)c2)cc1	n	n	n	n	62.4	n	75.9	38.4
CCCCN1CCN(C2=NC(=O)N(c3ccc(Br)cc3)C(=O)C2)CC1	n	n	n	x	n	x	x	x
CC(Oc1ccc2c(c1)oc(=O)c1ccccc12)C(=O)NC(Cc1c[nH]c2ccc(O)cc12)C(=O)O (stereo not given)	n	n	n	n	43	n	n	6.1
O=C(CC(C(=O)O)c1ccc(Cl)cc1Cl)c1ccc(Cl)cc1 (stereo not given)	n	n	n	n	41	n	n	n
CCCCc1c(-c2ccccc2OC)ncn1Cc1cc(F)ccc1F	n	n	n	x	n	x	x	x
O=c1oc2ccccc2cc1-c1nc(-c2cccs2)cs1	n	n	n	n	41	62	n	8.6
CCCCCC(=O)Nc1nc(C)c(-c2csc(Nc3cc(Cl)ccc3OC)n2)s1	n	n	n	n	39.5	50.5	n	13.3
O=C(NNc1nc2ccccc2s1)c1ccccc1F	n	n	n	n	n	n	x	x
COc1ccc(C)cc1NC(=O)NNC(=O)c1cc2ccccc2cc1O	n	n	n	n	58.0	n	41.9	14.6
COc1ccccc1Cc1c(-c2cccc(Cl)c2)nc2c3ccccc3ccn12	n	n	n	x	n	x	x	x
Cc1ccc(S(=O)(=O)Nc2ccc3nc(C)sc3c2)cc1	x	x	x	n	x	n	x	x

Source: PubChem BioAssay
